The text below walks through data of ChEMBL document CHEMBL2218924, “A broad activity screen in support of a chemogenomic map for kinase signalling research and drug discovery” (Biochem J, 2013).

Each structure is given as a SMILES string.

The target of assay [1] is T1, Protein kinase C zeta type (Homo sapiens) (UniProt Q05513).
T1 sequence (whole entry): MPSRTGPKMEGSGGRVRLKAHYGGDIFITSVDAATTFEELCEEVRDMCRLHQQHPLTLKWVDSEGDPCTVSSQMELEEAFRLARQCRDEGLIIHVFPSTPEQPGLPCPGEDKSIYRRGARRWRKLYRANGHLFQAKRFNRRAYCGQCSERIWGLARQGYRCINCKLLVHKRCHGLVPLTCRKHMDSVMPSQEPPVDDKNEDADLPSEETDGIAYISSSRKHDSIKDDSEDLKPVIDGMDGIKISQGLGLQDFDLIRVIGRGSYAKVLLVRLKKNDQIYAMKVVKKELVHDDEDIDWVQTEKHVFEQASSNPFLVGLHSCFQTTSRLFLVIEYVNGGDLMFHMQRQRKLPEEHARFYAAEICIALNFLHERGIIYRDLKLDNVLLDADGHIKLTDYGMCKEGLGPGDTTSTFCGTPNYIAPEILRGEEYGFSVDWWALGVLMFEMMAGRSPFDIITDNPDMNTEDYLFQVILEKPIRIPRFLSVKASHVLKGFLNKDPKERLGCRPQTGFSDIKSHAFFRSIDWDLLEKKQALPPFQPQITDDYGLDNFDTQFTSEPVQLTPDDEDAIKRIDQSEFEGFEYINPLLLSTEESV
The following applies: at 1 µM.

The target in assay [2] is T2, Mitogen-activated protein kinase kinase kinase 5 (Homo sapiens) (UniProt Q99683).
T2 sequence (whole entry): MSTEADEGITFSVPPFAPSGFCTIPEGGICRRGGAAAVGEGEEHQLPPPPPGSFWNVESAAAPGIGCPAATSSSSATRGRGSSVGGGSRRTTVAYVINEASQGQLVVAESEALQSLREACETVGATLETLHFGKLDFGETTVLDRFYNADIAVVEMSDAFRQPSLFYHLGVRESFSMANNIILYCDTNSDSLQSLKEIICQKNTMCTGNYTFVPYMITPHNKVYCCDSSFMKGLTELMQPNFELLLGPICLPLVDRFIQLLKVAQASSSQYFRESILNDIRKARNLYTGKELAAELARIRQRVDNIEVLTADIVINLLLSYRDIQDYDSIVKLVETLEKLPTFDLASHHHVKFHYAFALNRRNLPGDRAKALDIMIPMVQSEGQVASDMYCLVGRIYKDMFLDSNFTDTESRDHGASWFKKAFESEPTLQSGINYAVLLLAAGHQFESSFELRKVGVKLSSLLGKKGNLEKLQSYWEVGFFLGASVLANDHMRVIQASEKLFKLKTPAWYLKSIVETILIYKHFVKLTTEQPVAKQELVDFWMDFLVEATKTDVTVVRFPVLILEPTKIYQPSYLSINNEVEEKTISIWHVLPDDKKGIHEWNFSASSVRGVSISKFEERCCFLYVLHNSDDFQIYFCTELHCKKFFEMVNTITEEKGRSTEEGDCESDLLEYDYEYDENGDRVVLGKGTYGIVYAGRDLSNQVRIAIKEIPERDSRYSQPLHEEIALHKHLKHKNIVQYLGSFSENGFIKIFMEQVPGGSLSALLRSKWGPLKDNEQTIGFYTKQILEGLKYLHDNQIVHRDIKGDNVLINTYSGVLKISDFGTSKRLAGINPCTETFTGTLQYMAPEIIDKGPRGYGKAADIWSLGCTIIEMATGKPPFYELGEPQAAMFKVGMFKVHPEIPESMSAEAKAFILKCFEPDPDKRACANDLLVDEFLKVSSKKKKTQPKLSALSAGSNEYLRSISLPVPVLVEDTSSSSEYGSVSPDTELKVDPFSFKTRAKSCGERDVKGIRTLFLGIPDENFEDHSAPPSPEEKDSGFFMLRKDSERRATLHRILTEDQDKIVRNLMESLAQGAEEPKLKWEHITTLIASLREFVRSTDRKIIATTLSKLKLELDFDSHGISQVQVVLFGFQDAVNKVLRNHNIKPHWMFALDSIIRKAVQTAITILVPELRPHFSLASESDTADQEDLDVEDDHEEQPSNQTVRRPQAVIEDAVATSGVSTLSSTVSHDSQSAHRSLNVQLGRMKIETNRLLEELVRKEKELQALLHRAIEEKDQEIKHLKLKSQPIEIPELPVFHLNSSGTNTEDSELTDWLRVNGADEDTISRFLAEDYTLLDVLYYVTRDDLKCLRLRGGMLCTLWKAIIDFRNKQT
The following applies: at 10 µM.

Assay [3] addresses Tyrosine-protein kinase ABL1 (Homo sapiens) (UniProt P00519). The following applies: at 1 µM.
Assay [4] shares this target. The following applies: at 10 µM.
For assay [5], the target named is Tyrosine-protein kinase ABL2 (Homo sapiens) (UniProt P42684). The following applies: at 1 µM.
The target is the same in assay [6]. The settings on record: at 10 µM.
For assay [7], the target named is T3, Aurora kinase A (Homo sapiens) (UniProt O14965).
T3 sequence (whole entry): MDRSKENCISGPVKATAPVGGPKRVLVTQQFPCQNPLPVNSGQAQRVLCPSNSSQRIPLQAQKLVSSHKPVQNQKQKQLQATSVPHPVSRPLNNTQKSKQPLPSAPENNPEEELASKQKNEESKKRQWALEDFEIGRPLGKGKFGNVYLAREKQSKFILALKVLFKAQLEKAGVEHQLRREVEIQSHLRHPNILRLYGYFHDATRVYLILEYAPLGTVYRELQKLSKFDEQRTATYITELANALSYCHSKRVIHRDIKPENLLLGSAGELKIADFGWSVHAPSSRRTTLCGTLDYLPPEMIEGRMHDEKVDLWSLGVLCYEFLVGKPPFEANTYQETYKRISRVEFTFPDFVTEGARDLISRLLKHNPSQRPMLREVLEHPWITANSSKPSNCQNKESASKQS
The settings on record: at 1 µM.

In assay [8] the target is T3, Aurora kinase A (Homo sapiens). The settings on record: at 10 µM.
Assay [9] deals with Aurora kinase B (Homo sapiens) (UniProt Q96GD4). The following applies: at 1 µM.
Assay [10] shares this target. The settings on record: at 10 µM.

Chain of Aurora kinase B (Homo sapiens) (Q96GD4 whole entry): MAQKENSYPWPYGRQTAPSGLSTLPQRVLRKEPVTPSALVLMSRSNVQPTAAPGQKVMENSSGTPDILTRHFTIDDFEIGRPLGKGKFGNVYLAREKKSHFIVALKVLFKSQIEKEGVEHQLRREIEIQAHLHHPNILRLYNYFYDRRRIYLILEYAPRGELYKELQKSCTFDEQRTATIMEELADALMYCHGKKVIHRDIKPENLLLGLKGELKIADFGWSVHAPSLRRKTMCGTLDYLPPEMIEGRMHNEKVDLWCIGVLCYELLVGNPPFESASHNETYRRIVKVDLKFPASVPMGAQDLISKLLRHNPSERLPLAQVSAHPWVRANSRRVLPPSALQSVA
Chain of Tyrosine-protein kinase ABL2 (Homo sapiens) (P42684 whole entry): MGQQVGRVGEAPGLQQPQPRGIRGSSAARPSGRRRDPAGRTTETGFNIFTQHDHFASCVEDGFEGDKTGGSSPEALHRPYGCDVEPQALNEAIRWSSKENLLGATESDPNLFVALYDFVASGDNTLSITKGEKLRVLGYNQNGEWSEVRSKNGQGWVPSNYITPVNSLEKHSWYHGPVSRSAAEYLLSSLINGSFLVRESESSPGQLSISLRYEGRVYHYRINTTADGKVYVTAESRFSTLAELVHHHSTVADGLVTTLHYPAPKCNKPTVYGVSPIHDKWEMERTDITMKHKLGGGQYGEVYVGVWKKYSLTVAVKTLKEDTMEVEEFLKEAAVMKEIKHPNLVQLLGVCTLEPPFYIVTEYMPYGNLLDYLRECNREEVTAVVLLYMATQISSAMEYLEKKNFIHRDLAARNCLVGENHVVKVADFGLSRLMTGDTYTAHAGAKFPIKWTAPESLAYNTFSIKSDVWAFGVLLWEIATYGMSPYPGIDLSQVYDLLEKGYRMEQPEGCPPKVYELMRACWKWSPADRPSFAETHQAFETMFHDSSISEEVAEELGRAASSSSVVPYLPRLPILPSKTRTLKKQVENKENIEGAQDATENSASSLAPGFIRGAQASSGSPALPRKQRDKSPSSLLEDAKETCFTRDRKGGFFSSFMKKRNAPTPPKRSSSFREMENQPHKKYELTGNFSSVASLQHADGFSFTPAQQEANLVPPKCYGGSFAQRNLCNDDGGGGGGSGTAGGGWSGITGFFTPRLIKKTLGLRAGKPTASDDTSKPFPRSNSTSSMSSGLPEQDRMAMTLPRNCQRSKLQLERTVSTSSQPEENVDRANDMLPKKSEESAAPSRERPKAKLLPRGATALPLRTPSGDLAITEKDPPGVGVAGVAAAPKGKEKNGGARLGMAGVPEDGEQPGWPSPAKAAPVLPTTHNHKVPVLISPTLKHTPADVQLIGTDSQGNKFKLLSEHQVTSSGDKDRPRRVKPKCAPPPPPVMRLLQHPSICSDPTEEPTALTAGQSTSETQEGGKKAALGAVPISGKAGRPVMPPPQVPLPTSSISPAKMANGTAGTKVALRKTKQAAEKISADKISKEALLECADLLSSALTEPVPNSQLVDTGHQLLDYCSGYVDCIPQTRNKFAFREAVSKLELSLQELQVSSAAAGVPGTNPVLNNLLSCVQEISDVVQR
Chain of Tyrosine-protein kinase ABL1 (Homo sapiens) (P00519 whole entry): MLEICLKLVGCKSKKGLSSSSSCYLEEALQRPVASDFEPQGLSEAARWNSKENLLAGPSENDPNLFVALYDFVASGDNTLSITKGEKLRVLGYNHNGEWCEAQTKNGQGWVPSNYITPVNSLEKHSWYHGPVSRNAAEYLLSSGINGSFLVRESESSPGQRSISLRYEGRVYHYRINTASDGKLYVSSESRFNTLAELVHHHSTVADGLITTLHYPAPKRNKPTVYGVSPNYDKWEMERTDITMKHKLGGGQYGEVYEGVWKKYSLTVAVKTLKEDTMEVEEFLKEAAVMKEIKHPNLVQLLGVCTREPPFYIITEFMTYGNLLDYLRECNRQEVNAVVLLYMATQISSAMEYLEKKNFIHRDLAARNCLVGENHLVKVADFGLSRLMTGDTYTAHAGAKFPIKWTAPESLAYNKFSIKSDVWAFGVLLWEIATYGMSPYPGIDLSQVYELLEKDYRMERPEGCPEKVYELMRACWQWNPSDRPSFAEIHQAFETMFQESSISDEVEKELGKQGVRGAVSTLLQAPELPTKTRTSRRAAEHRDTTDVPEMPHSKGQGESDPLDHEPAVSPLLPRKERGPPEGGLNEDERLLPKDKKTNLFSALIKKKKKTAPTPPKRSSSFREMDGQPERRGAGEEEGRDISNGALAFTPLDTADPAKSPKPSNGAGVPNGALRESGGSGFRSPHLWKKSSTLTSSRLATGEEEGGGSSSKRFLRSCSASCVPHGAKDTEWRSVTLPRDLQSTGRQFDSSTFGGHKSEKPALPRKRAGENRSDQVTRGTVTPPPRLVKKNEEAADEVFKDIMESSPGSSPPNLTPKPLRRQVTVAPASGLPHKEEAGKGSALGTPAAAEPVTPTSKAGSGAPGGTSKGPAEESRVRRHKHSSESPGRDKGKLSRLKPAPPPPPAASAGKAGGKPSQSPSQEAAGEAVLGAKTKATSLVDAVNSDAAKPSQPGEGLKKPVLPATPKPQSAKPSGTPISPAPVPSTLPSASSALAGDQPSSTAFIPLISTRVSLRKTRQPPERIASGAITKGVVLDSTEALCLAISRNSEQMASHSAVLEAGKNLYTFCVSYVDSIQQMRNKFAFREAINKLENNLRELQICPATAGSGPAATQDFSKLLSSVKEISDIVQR

Consider `O=C1NC(=O)/C(=C/c2ccc3c(c2)OC(F)(F)O3)S1`, for which the residual activity was 97% (inactive) in [1]; 97% in assay [2]; 103% in assay [3]; 79% in assay [4]; 94% in assay [5]; 98% in assay [6]. Besides, the residual activity in [7] came out at 90%; in assay [8], 57%; in [9] it was 74%; in assay [10], 64%.
In the case of `O=C(Nc1cccc(Nc2cc(Nc3cccc(C(F)(F)F)c3)ncn2)c1)C1CC1`, the residual activity in [1] is 101% (inactive); in [2] it was 104%; in [3], 84%; in assay [4] it was 104%; in assay [5], 92%; in [6], 90%. Moreover, the residual activity was 95% in assay [7], 82% in [8], 68% in [9] and 30% in assay [10].
Regarding `O=C1NC(=O)c2cc(Nc3ccc(F)cc3)c(Nc3ccc(F)cc3)cc21`, the residual activity is 101% (inactive) in assay [1]; 92% in assay [2]; 85% in assay [3]; 87% in [4]; 90% in [5]; 58% in [6]. Also, the residual activity in assay [7] turned out to be 89%; in [8] it was 79%; in assay [9] it was 124%; in assay [10], 120%.
With `c1ccc(-c2n[nH]c3c2oc2ccccc23)cc1`, the residual activity in assay [1] is 99% (inactive); in assay [2], 90%; in [3], 96%; in assay [4] it was 77%; in [5], 115%; in assay [6], 93%. Besides, the residual activity in [7] is 53%; in [8], 31%; in assay [9], 39%; in [10], 4%.
In the case of `O=[N+]([O-])c1ccc(-c2nc(-c3ccc(F)cc3)c(-c3ccncc3)[nH]2)cc1`, the residual activity is 113% (inactive) in assay [1]; 100% in [2]; 95% in [3]; 95% in [4]; 82% in assay [5]; 46% in [6]. For the same molecule, the residual activity in assay [7] worked out at 103%; in [8], 109%; in assay [9], 114%; in [10], 90%.
On to `O=C1c2ccccc2-[n+]2ccc3c([nH]c4ccccc43)c21`, for which the residual activity in [1] was 98% (inactive); in [2], 92%; in assay [3], 102%; in assay [4], 102%; in assay [5], 111%; in assay [6], 87%. The residual activity in [7] stood at 101%; in [8] it was 89%; in assay [9], 93%; in [10], 52%.
In the case of `CCN(CC)C(=O)c1ccc(Nc2nc(OCC3CCCCC3)c3nc[nH]c3n2)cc1`, the residual activity in [1] is 96% (inactive); in assay [2], 24%; in assay [3], 46%; in assay [4], 6%; in assay [5], 52%; in assay [6], 9%. In addition, the residual activity in assay [7] is 1%; in [8], 5%; in [9] it was -1%; in [10], 0%.
With `CO[C@H]1[C@@H](OC)C[C@H](C)[C@@H](OC)C2=CC(=O)C=C(NC(=O)/C(C)=C/C=C/[C@H](OC)[C@@H](OC(N)=O)/C(C)=C/[C@@H]1C)C2=O`, the residual activity in [1] is 104% (inactive); in assay [2] it was 99%; in assay [3], 94%; in [4] it was 68%; in assay [5] it was 111%; in [6], 105%. The residual activity in assay [7] worked out at 77%; in [8], 86%; in assay [9] it was 72%; in [10] it was 68%.
With `NC(=O)c1ccc2[nH]c(-c3ccc(Oc4ccc(Cl)cc4)cc3)nc2c1`, the residual activity in assay [1] is 99% (inactive); in [2] it was 61%; in assay [3] it was 106%; in assay [4], 130%; in assay [5], 128%; in assay [6] it was 95%. In addition, the residual activity in assay [7] was found to be 88%; in assay [8], 86%; in [9], 68%; in assay [10], 34%.
For `Oc1ccc(Nc2nc(-c3ccc(Cl)cc3)cs2)cc1`, the residual activity in [1] was 115% (inactive); in assay [2], 105%; in assay [3] it was 94%; in [4], 75%; in assay [5], 101%; in [6], 72%. The residual activity in assay [7] is 115%; in [8] it was 122%; in [9], 124%; in assay [10] it was 71%.
Take `Ic1cccc(CSc2nnc(-c3ccncc3)o2)c1`: the residual activity is 101% (inactive) in assay [1]; 86% in assay [2]; 87% in [3]; 70% in [4]; 112% in assay [5]; 71% in [6]. Moreover, the residual activity in assay [7] worked out at 83%; in assay [8], 80%; in assay [9] it was 77%; in assay [10], 42%.
Consider `O=C1NC(=O)c2c1c1c3ccccc3[nH]c1c1[nH]c3cc(Br)ccc3c21`, for which the residual activity was 98% (inactive) in assay [1]; 86% in assay [2]; 98% in assay [3]; 82% in assay [4]; 109% in assay [5]; 87% in [6]. For the same molecule, the residual activity in assay [7] came to 93%; in assay [8], 75%; in assay [9] it was 5%; in assay [10] it was 4%.
For `CO[C@H]1C[C@@H]2CC[C@@H](C)[C@@](O)(O2)C(=O)C(=O)N2CCCC[C@H]2C(=O)O[C@H]([C@H](C)C[C@@H]2CC[C@@H](O)[C@H](OC)C2)CC(=O)[C@H](C)/C=C(\C)[C@@H](O)[C@@H](OC)C(=O)[C@H](C)C[C@H](C)/C=C/C=C/C=C/1C`, the residual activity in assay [1] is 96% (inactive); in assay [2] it was 96%; in assay [3], 91%; in assay [4] it was 139%; in assay [5], 119%; in assay [6], 118%. In addition, the residual activity in assay [7] is 87%; in assay [8], 118%; in assay [9], 92%; in assay [10], 73%.
As for `O=C1NC(=O)/C(=C\c2ccc3nccnc3c2)S1`, the residual activity is 104% (inactive) in assay [1]; 80% in assay [2]; 100% in assay [3]; 81% in assay [4]; 89% in [5]; 86% in assay [6]. In addition, the residual activity is 94% in assay [7], 46% in assay [8], 71% in assay [9] and 39% in [10].
On to `CCC(=O)Nc1ccc2ncnc(Nc3cccc(Br)c3)c2c1`, for which the residual activity in [1] is 116% (inactive); in assay [2], 108%; in [3], 90%; in [4], 89%; in [5] it was 96%; in assay [6], 72%. In addition, the residual activity in [7] worked out at 73%; in assay [8] it was 127%; in [9] it was 101%; in [10] it was 67%.
`Cc1nc(-c2ccccc2)c(-c2ccncc2)o1`: the residual activity in assay [1] was 113% (inactive); in assay [2] it was 85%; in assay [3], 26%; in [4] it was 33%; in assay [5] it was 62%; in assay [6], 45%. The residual activity in assay [7] is 122%; in assay [8], 86%; in [9], 44%; in assay [10], 25%.
Turning to `COc1cccc(-c2cc(=O)c3ccccc3o2)c1N`, the residual activity was 111% (inactive) in [1]; 112% in [2]; 111% in [3]; 92% in assay [4]; 115% in assay [5]; 74% in assay [6]. Further, the residual activity in [7] amounted to 122%; in assay [8] it was 107%; in assay [9], 113%; in [10], 103%.
